Laboratory results as given in PubChem BioAssay AID2796 (The Scripps Research Institute Molecular Screening Center, 2010).
About 8,000 (2.5%) of roughly 320,000 compounds were called active. Cut-off read from the data, not from the text of the source: active = activation above about 47%; inactive = the rest. For the sample, actives were picked, then their nearest neighbours and some compounds at random.

Target: Aryl hydrocarbon receptor (Homo sapiens) (UniProt P35869)
Experiment: AHR activators, primary screen, cell-based, luminescence, luciferase reporter, human (AID 2796);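 note: 0% = vehicle wells and 100% = reference agonist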
Settings: AHR-responsive luciferase reporter cells, at 5 µM, stronger effect = higher value

Sequence of Aryl hydrocarbon receptor (Homo sapiens) (P35869 whole entry, looked up): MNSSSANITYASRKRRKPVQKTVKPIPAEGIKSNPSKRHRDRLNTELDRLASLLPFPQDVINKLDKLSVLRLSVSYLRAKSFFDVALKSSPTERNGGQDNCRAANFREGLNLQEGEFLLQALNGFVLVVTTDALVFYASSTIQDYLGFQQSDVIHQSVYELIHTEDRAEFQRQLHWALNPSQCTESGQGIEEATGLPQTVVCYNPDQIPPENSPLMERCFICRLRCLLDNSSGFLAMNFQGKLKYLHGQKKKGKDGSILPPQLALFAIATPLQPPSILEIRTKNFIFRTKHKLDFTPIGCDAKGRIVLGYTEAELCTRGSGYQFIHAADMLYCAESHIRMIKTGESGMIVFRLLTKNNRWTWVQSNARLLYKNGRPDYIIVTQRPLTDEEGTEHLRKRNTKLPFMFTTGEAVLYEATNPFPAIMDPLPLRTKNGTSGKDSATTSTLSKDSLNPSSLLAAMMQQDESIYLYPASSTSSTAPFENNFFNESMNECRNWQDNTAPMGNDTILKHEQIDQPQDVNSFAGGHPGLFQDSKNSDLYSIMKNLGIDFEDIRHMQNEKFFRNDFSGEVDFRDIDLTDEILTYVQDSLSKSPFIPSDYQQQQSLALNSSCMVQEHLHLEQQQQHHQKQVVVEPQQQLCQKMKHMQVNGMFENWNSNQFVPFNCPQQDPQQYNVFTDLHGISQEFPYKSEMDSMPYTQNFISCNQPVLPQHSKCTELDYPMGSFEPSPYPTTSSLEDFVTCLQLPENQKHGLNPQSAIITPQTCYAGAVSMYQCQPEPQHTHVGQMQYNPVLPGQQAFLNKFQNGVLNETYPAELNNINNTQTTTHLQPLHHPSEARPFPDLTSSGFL

Compound	activation
COC1=CC=C2[C@H]3Cc4ccc(OC)c5c4[C@@]2(CCN3C)C1O5 (stereo not given in full)	-1.46% (inactive)
COC(=O)CN1C(=O)C2(C(C(=O)OC)=C(N)Oc3ccccc32)C2=C1CC(C)(C)CC2=O (stereo not given)	2.04% (inactive)
O=C(NC(c1ccc(Cl)cc1)P(=O)(Oc1ccccc1)Oc1ccccc1)OCc1ccccc1 (stereo not given)	1.2% (inactive)
CCOC(=O)C1=C(C)OC(N)=C(C(=O)OC)C12C(=O)Nc1ccc(Br)cc12 (stereo not given)	57% (active)
COc1ccc(NC(=O)c2cn(CCC#N)nc2-c2ccc([N+](=O)[O-])cc2)cc1	0% (inactive)
CCOC(=O)CC1=C(C(=O)OCC)C2(C(=O)N1)C(C(=O)OC)=C(N)Oc1ccccc12 (stereo not given)	10% (inactive)
CC1(C)C(c2ccccc2)=NC(c2cccnc2)=[N+]1[O-]	1.07% (inactive)
c1ccc(CCN2CCC3(CC2)OCCO3)cc1	-0.2% (inactive)
COc1cc2nc(N3CCN(C(=O)[C@@H]4CCCO4)CC3)nc(N)c2cc1OC	5.62% (inactive)
COc1c(O)ccc2c1-c1c3c(cc4c1C(C2)N(C)CC4)OCO3 (stereo not given)	4.84% (inactive)
N[C@@H](Cc1c[nH]c2ccccc12)c1nnc(SCc2c(F)cccc2Cl)o1	60.4% (active)
COc1ccc2c(c1O)-c1cccc3c1[C@@H](C2)N(C)CC3	64.4% (active)
Nc1ccc(C(=O)N/N=C2/CN3CCC2CC3)cc1	3.27% (inactive)
CCOC(=O)C(O)(c1ccc(N=Cc2ccccc2O)c(C)c1)C(F)(F)F (stereo not given)	-2.72% (inactive)
CN(C)CCN(CC1CCCN(Cc2ccccc2F)C1)C(=O)Cc1ccc(F)c(F)c1 (stereo not given)	-0.87% (inactive)
